SMN2 splice enh: SMN2 splice variant enhancement; 210,000 compounds, 2.8% hits; Potency, µM (series often up to 46.1 µM), for inactives: at the top dose activity change, positive = activation, actives largely listed as activators; HEK293 SMN2-luciferase splicing reporter, luminescence, 30-36 h; further: % of control where 0% means no effect; nearly all actives have a fitted effect of over 55% in size
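HEK293 cells carry an SMN2 […]–luciferase reporter in which exon 7 inclusion puts luciferase in frame. Cells were plated 10-12 h before compound addition, then incubated 30-36 h at 37C. ONE-Glo luminescence was read; sodium butyrate at 4.5 mM final served as control.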
KinaseGlo FLuc: blocks Kinase-Glo luciferase, a counter-screen artifact | Q27757 | Kinase-Glo luciferase, ATP luminescence, 8 min | Potency, µM (doses to about 38.3 µM), without a hit: top-dose activity change, negative = inhibition, hits mostly inhibitors | 200,000 compounds, 0.28% hits | AID 1379; further: on the % scale 0 is the no-effect control and ±100 the full control effect; nearly all actives have a fitted effect of over 60% in size
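Luminescence was the read-out, taken after 8-minute incubation at ambient temperature. Luciferase turned over luciferin with 10 uM ATP in imidazole pH 7.2 buffer containing KCl, MgCl2, Tween 20 and BSA.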
FLuc counter: inhibits or activates purified firefly luciferase, miR-21 counter-screen; P08659; purified FLuc, Km substrates, luminescence inhibition; Potency, µM (doses to about 57.5 µM), inactives show at the highest dose activity change, negative = inhibition, usual class: inhibitors; 360,000 compounds, 6.9% hits; AID 588342;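 further: plate controls were vehicle for no effect and reference inhibitor for full effect; nearly all actives have a fitted effect of over 55% in size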
Target sequence (P08659 whole entry, looked up): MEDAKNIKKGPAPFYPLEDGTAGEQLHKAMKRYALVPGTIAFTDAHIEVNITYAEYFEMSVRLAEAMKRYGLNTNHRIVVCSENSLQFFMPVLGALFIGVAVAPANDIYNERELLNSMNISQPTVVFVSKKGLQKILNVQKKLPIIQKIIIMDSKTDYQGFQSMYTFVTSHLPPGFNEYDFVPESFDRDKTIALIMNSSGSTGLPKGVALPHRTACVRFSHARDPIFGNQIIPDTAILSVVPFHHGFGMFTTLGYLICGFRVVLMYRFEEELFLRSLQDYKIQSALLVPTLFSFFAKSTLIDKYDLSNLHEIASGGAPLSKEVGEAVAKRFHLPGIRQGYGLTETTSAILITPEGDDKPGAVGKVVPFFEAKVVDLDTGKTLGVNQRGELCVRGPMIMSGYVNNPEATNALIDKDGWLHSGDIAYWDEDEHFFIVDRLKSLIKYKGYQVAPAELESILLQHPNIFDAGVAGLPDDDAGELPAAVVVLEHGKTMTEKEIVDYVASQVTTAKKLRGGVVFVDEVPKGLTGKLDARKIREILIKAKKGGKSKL
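Purified P. pyralis luciferase (10nM final) with 10uM D-luciferin and 10uM ATP (Km levels) in 50mM Tris acetate pH 7.5, 10mM Mg acetate, 0.01% Tween-20, 0.05% BSA; qHTS 6-point titration, ~60 µM downward; luminescence read.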
NPC1 prom act: NPC1 promoter activation | Huh7 NPC1 promoter luciferase reporter, 24 h | Potency, µM (highest dose often 9.22 µM), for the others: top-dose activation, usual class: activators | 320,000 compounds, 2.4% hits; further: % of control where 0% means no effect; nearly all actives have a fitted effect of over 60% in size
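Huh7 cells stably carrying NPC1 promoter–luciferase, plated in Opti-MEM with 10% FBS for 2 h, were exposed to compound in DMSO for 24 h at 37 °C; luciferase reagent was added for 10 min and luminescence read.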
Rab9 promoter act: activators of Rab9 promoter; Huh7 Rab9 promoter-luciferase reporter, luminescence, 24 h; Potency, µM (series often up to 9.22 µM), for the others: at the top dose activation, negative = inhibition, usual class: activators; 320,000 compounds, 2.8% hits; further: % of control where 0% means no effect; nearly all actives have a fitted effect of over 60% in size
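Cell-based reporter: Huh7 stable for Rab9 promoter-driven luciferase, plated in reduced-serum medium with 10% FBS at 1500 cells/well, compound-treated 24 h at 37 °C, luminescence read after 10 min reagent.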
ELG1 genotox: induces genotoxicity in HEK293T cells with luciferase-tagged ELG1 | Potency, µM (highest dose often 46 µM), inactives show at the top dose activity change, positive = activation, hits mostly activators | HEK293T ELG1-luciferase reporter, luminescence, 16 h | 330,000 compounds, 1.3% hits; further: % of control where 0% means no effect; nearly all actives have a fitted effect of over 60% in size
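Luminescence read-out: rising ELG1-luciferase signal, reflecting elevated ELG1 protein under genetic stress, flags genotoxic compounds. Cells were treated for 16 hr at 37 °C before ONE-Glo detection.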
Active calls of the source: *; ? = inconclusive; nt = no result shown; [ ] = dose if it differs, or a comment. Rows were chosen to be rich in hits. Some 7.4% of all compounds tested hit in one or more screens of this group. The call rests on the fitted dose curve; in most records, active means well fitted curve in the direction sought with a large enough effect; inconclusive means small, poorly fitted or top-dose-only effect, or another doubt; inactive means no such curve, though single readings can be large; an effect the other way counts as inactive or inconclusive. Potency means the concentration at half of the fitted maximal effect.

SMILES	SMN2 splice enh	KinaseGlo FLuc	FLuc counter	NPC1 prom act	Rab9 promoter act	ELG1 genotox
O=C(Nc1ccc2c(c1)OCO2)c1ccc(CO)cc1	nt	nt	9.5µM*	3.2µM*	2.8µM*	?
Oc1ccc(Cl)cc1N=Cc1sc2ccccc2c1Cl	-17%	-1%	-17%	2%	1%	29%
CC(=O)N(C)c1nc(-c2ccc(Cl)cc2)cs1	-7%	-6%	?	?	3.5µM*	4%
O=C(O)CSc1cc(C(=O)c2cc(F)ccc2O)cn2c(=O)c3c(-c4ccccc4)csc3nc12	nt	nt	27µM*	0%	-3%	-6%
Cc1c(NC(=O)c2ccc3c(c2)OCO3)cccc1-c1nc2ccccc2o1	-11%	6%	9.5µM*	-4%	0%	-8%
COCCn1c(=O)c2c(nc3n2CC(C)CN3Cc2ccccc2)n(C)c1=O (stereo not drawn)	nt	nt	2%	-2%	-4%	0%
COc1ccc(OC(=O)c2cccnc2)cc1	0%	0%	?	-1%	0%	2%
CC(=O)CSc1nnc2cc(C)c3cc(C)cc(C)c3n12	nt	nt	-14%	nt	nt	nt
Clc1ccsc1-c1ccc2ccccc2n1	?	-11%	11µM*	?	?	?
Cc1ccc(C(=O)c2ccccc2C(=O)OCC(=O)NCCc2ccc(Cl)cc2Cl)cc1	3%	0%	0%	-2%	-3%	-4%
Cc1cc(=O)oc2cc(OCC(=O)Nc3cccc(S(=O)(=O)N(C)C)c3)ccc12	5%	4%	4%	-4%	-8%	3%
Cc1csc(NC(=O)c2cnc3ccccc3n2)n1	nt	nt	2.4µM*	?	?	?
Cc1cccc(C)c1OCc1cc(C(=O)NC2CCC2)no1	nt	nt	?	16%	11%	9%
O=C(NCCCN1CCN(c2ccc(F)cc2)CC1)c1sc2ncccc2c1-n1cccc1	nt	nt	2%	nt	nt	nt
CCn1c(CNC(=O)c2ccc(OC)cc2)nnc1SCC(=O)Nc1cccc(C)c1C	-14%	nt	1%	nt	nt	nt
CC1=C(C(=O)Nc2ccc(CC(=O)NCc3ccccc3C)cc2)SCCO1	nt	nt	2.4µM*	17%	?	?
CCc1ccc(NC(=O)Nc2ccccc2OCc2cc(=O)n3ccccc3n2)cc1	nt	nt	0.21µM*	nt	nt	nt
CCOC(=O)c1ccc(N2C(=O)c3[nH]nc(-c4ccccc4)c3C2c2ccc(CC)cc2)cc1 (stereo not drawn)	-78%	nt	-2%	nt	nt	nt
C#Cc1cccc(NC(=O)c2ccc3c(c2)C(=O)N(Cc2cccnc2)C3=O)c1	nt	nt	13µM*	3%	-5%	1%
COc1ccc(/C=C/C(=O)N2CCC(c3ccccc3)C2)cc1 (stereo not drawn)	4%	1%	19µM*	6%	0%	2%
O=C(/C=C/c1ccc([N+](=O)[O-])cc1)Nc1cccnc1	13µM*	?	5.4µM*	2.8µM*	3.5µM*	?
O=[N+]([O-])c1cccc(-c2nc(-c3ccncc3)no2)c1	17%	-11%	?	?	?	?
COc1ccc(NC(=O)COC(=O)CCCc2c[nH]c3ccccc23)cc1OC	5%	-2%	0%	-3%	0%	2%
CN(C)N=Nc1ccc(-c2cn(Cc3ccccc3)cn2)cc1	nt	nt	19µM*	2.8µM*	?	?
COc1ccc2oc(C(=O)OCC(=O)NCc3ccc(OC)c(OC)c3)c(C)c2c1	nt	nt	3%	-1%	-1%	-7%
SMILES	SMN2 splice enh	KinaseGlo FLuc	FLuc counter	NPC1 prom act	Rab9 promoter act	ELG1 genotox
CC(=O)Nc1ccc(S(=O)(=O)N(C)CC(=O)Nc2nc3ccccc3[nH]2)cc1	nt	nt	-2%	-2%	-1%	1%
COc1ccc(N2C(=O)S[C@@H]3CS(=O)(=O)C[C@@H]32)cc1	-3%	-1%	1%	1%	-2%	1%
COC(C[C@H](O)[C@@H](C)[C@H](O)COCc1ccccc1)OC	nt	nt	3%	-2%	-2%	4%
Cc1ccccc1-c1nc2cc(Cl)ccc2c(=O)o1	nt	nt	-11%	-4%	1%	0%
COc1ccc(NC(=O)N2CCCCC2)cc1	?	-4%	-22%	17%	24%	?
CCOC(=O)C1=C(O)c2ccccc2C(=O)/C1=C\c1ccc(C)cc1	-34%	-5%	6.7µM*	0%	14%	7%
Nc1c(-c2cccs2)cnn1-c1nc(-c2ccc(F)cc2)cs1	-6%	-1%	7.6µM*	?	?	5%
Cc1ccsc1C(=O)OCC(=O)NC1CCCC1	nt	nt	21µM*	?	?	?
Cc1nnsc1C(=O)NNC(=O)c1ccc(C(F)(F)F)cc1	nt	nt	17µM*	9%	9%	5%
Cc1c(O)cc2c(c1O)C(=O)CC(c1ccccc1)O2 (stereo not drawn)	nt	nt	-19%	1%	-2%	3%
COc1ccc(-c2cn3nc(N4CCCC(C(=O)NCc5ccc(Cl)cc5)C4)sc3n2)cc1 (stereo not drawn)	nt	nt	12µM*	nt	nt	nt
O=C(O)COCC(=O)Nc1ccc2c(c1)ncn2CCc1ccccc1	nt	nt	3%	0%	-8%	-1%
C/C(N)=C(/C#N)C(=O)COC(=O)c1cc2c(s1)CCC(C)C2 (stereo not drawn)	20%	-1%	17µM*	-2%	-2%	?
Cc1ccc(S(=O)(=O)N2CCC(C(=O)OCC(=O)NC(C)c3ccc(F)cc3)CC2)cc1C (stereo not drawn)	nt	nt	0%	-2%	2%	0%
O=C(OCc1nc2ccccc2s1)c1cccc(S(=O)(=O)N2CCOCC2)c1	12%	-4%	8.5µM*	8%	9%	?
CCN1CCN(c2ccc(NC(=O)c3ccc4c(c3)OCO4)cc2)CC1	16µM*	2%	17µM*	?	?	9.2µM*

Screening results: PubChem BioAssay, National Center for Advancing Translational Sciences (NCATS)
